Experimental data as given in the supplement of paper PMC11006884.
The full data set covers some 6,500 targets. This sample favours those with a hit. About 2% of all pairs of compound and target were hits.

Compound: COC(=O)C#Cc1ccccc1 [methyl 3-phenylpropiolate]
Assay: log2 ratio of iodoacetamide-alkyne labeling of the cysteine site, DMSO over compound (competition); higher = stronger covalent engagement of the cysteine by the compound, active = 1 or more
Details: 500 µM; treatment time 1 h; system: HEK293T cell lysate
Method in brief: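 HEK293T lysate (2 mg/mL) was incubated with electrophile (500 µM) or vehicle for 1 h at ambient temperature and then with iodoacetamide alkyne for 1 h. Labelled proteins were clicked to sCIP-TMT reagents, pooled, digested, enriched on streptavidin and measured by Orbitrap Eclipse LC-MS/MS with FAIMS, with FragPipe quantification. The per-cysteine log2 competition ratio is mean control-channel reporter intensity over mean compound-channel reporter intensity. Across three replicates with duplicate channels, cysteines quantified in only one replicate were excluded.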

Sequence of UniProt Q9BZE9 (Q9BZE9 whole entry, looked up): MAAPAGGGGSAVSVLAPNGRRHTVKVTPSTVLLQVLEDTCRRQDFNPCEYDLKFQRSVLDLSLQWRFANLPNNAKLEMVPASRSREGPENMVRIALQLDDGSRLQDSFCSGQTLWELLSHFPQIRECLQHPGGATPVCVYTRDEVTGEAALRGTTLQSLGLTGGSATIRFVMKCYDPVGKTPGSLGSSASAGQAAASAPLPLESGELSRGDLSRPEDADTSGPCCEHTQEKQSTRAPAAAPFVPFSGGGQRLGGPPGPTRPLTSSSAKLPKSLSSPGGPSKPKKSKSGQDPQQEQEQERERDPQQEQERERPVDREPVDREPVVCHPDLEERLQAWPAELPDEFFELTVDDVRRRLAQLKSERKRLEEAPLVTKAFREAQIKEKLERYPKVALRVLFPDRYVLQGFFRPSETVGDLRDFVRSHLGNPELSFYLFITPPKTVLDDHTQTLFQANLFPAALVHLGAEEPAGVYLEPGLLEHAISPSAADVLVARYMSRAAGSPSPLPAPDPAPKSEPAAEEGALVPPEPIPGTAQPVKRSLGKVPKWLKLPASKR
Sequence of UniProt Q9C0C2 (Q9C0C2 whole entry, looked up): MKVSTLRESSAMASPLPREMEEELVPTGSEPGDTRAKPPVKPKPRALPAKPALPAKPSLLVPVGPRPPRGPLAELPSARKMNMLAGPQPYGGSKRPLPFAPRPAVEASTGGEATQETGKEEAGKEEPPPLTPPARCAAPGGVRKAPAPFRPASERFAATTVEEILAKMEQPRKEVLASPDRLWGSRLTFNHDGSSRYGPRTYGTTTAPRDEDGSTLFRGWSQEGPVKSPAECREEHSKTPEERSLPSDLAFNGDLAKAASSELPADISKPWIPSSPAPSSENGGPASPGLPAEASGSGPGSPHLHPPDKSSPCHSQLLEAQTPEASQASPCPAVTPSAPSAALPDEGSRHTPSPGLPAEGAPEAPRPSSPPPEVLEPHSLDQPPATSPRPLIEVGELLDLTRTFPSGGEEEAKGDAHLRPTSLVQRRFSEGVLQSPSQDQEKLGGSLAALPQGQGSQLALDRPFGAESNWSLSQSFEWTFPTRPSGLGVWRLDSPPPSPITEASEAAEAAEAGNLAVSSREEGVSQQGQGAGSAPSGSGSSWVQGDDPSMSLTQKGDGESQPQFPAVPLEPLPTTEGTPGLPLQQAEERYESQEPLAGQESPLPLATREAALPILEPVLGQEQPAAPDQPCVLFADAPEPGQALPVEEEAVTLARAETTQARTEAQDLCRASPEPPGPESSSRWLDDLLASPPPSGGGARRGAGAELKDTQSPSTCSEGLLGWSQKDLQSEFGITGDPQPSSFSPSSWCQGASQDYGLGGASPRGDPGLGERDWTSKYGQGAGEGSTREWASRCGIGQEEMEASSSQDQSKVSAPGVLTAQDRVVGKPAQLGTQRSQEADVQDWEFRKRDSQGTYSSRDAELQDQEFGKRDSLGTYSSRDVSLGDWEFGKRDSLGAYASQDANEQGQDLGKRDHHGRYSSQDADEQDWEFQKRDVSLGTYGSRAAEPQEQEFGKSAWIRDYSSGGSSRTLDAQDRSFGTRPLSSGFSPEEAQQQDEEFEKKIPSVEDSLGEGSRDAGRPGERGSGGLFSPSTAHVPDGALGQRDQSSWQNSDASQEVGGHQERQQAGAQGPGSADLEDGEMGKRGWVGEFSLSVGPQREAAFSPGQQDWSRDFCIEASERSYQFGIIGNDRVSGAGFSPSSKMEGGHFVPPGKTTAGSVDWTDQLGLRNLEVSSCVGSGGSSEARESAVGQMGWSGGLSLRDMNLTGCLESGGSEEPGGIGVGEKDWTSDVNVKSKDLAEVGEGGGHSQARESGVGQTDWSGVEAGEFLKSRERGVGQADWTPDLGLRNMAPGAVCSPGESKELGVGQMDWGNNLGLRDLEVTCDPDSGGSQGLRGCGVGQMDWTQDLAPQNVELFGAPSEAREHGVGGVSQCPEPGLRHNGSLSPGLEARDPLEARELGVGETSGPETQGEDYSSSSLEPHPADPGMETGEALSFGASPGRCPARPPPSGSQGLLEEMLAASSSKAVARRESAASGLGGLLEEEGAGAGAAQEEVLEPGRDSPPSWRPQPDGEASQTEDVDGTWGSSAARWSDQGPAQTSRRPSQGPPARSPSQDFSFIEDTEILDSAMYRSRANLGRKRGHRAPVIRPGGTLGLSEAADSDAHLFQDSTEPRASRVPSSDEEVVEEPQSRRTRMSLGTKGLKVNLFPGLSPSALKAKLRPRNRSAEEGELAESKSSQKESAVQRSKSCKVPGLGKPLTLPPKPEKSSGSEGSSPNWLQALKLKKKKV
Sequence of UniProt Q9UPW5 (Q9UPW5 whole entry, looked up): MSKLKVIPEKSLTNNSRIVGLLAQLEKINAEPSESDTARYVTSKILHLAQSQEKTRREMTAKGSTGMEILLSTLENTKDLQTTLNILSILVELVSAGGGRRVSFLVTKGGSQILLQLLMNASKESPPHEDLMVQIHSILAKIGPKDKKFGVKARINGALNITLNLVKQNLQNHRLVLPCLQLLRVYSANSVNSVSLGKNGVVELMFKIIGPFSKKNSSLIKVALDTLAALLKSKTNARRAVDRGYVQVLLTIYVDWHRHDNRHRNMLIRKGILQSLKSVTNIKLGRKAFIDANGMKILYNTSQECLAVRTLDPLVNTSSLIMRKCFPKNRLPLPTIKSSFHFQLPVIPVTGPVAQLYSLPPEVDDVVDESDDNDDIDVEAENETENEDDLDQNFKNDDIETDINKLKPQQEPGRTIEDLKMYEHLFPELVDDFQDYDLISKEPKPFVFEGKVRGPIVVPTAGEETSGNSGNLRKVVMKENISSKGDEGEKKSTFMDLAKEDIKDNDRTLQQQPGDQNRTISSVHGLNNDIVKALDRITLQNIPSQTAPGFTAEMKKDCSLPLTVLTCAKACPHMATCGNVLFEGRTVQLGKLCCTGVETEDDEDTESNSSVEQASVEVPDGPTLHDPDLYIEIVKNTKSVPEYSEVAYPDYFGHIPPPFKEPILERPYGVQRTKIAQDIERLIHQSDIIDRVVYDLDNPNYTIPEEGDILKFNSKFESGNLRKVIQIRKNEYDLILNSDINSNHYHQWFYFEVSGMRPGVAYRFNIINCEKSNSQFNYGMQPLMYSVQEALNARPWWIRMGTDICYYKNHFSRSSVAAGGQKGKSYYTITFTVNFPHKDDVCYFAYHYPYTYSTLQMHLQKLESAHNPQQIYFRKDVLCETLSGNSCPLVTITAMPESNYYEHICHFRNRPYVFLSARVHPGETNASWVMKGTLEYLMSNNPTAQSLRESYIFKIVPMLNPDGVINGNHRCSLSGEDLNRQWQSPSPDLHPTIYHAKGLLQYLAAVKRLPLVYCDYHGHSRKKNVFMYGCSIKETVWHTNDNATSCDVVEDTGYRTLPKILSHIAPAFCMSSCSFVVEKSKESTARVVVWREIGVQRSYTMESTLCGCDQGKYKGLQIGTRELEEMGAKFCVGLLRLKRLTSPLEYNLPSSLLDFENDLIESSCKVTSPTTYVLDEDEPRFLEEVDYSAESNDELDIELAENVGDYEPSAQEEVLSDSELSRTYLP
Sequence of UniProt Q9NRL3 (Q9NRL3 whole entry, looked up): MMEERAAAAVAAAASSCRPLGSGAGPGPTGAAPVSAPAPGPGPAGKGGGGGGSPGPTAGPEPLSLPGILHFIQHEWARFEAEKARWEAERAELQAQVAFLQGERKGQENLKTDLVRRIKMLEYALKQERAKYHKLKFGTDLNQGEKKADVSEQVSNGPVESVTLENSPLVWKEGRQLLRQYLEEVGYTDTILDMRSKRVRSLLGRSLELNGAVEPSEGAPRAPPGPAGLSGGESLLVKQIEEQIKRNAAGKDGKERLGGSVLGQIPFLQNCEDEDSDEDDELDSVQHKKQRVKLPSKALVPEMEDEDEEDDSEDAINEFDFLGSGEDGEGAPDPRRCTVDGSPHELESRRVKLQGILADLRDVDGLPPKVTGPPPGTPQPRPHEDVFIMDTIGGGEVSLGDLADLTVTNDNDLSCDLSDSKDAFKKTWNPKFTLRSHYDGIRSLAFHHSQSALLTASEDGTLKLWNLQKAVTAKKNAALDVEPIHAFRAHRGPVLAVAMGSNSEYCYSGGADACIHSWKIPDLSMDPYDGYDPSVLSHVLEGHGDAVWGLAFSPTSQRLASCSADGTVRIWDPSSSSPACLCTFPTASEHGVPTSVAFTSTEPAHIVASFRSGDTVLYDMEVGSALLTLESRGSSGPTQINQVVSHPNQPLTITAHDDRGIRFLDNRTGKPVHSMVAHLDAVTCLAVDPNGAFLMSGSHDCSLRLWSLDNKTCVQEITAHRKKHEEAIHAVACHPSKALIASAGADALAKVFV
Sequence of UniProt Q9UJC3 (Q9UJC3 whole entry): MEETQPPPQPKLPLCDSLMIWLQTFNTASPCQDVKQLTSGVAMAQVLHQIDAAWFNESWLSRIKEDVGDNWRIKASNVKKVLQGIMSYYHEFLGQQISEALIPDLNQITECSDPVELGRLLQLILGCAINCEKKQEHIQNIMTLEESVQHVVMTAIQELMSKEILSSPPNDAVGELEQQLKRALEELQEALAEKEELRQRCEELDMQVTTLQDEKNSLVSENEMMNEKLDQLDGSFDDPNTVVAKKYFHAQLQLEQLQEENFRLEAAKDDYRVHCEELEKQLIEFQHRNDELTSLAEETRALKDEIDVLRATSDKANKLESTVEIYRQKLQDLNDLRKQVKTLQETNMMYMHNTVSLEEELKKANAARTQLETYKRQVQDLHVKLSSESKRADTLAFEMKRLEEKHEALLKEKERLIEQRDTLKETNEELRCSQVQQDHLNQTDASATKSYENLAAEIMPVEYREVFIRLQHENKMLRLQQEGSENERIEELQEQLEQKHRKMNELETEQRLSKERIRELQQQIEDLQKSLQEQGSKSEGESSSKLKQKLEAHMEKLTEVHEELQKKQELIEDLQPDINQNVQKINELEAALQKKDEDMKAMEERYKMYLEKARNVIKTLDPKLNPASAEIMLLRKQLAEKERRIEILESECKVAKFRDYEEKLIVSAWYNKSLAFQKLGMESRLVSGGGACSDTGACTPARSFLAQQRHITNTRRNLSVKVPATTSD

log2 ratio of iodoacetamide-alkyne labeling, inactive:
GSTK1 C176 (UniProt Q9Y2Q3) 0.387
ALG5 C194 (UniProt Q9Y673) 0.233
MIOS C321 (UniProt Q9NXC5) 0.126
UniProt Q9NUQ3_C127 0.926
EIF2B3 C64 (UniProt Q9NR50) 0.548
UniProt Q9NQG6_C111 0.389
HECTD1 C1995 (UniProt Q9ULT8) 0.345
UniProt Q9H1B7_C385 0.164
SPATA5L1 C78 (UniProt Q9BVQ7) 0.204
CD2AP C540 (UniProt Q9Y5K6) 0.456
UniProt Q9NPA3_C62 0.293
C11orf68 C222 (UniProt Q9H3H3) 0.528
TRIM33 C153 (UniProt Q9UPN9) 0.274
TRABD C287 (UniProt Q9H4I3) 0.0519
DCTN4 C41 (UniProt Q9UJW0) 0.309
DIS3 C213 (UniProt Q9Y2L1) 0.313
NIT2 C146 (UniProt Q9NQR4) 0.119
STRN4 C337 (UniProt Q9NRL3) 0.488
UniProt Q9C0E8_C149 0.125
FTO C326 (UniProt Q9C0B1) 0.0865
DDX20 C524 (UniProt Q9UHI6) 0.6
HOOK1 C432 (UniProt Q9UJC3) 0.385
MBD1 C57 (UniProt Q9UIS9) 0.0108
AASS C87 (UniProt Q9UDR5) 0.102
UniProt Q9BYG3_C237 0.515
DLGAP4 C736 (UniProt Q9Y2H0) 0.69
UNC45A C420 (UniProt Q9H3U1) 0.56
DAXX C338 (UniProt Q9UER7) 0.306
HECTD1 C1368 (UniProt Q9ULT8) 0.751
ANKFY1 C675 (UniProt Q9P2R3) 0.216
TNKS1BP1 C1296 (UniProt Q9C0C2) 0.451

log2 ratio of iodoacetamide-alkyne labeling, active:
ATXN10 C356 (UniProt Q9UBB4) 1.32
AGTPBP1 C567 (UniProt Q9UPW5) 1.18
ANKFY1 C460 (UniProt Q9P2R3) 1.44
REXO4 C382 (UniProt Q9GZR2) 1.23
SMARCAD1 C772 (UniProt Q9H4L7) 1
DAXX C720 (UniProt Q9UER7) 1.35
MDN1 C43 (UniProt Q9NU22) 1.32
NOP16 C36 (UniProt Q9Y3C1) 1.12
ASPSCR1 C224 (UniProt Q9BZE9) 1.02
